Results as given in PubChem BioAssay.
The source made the active and inactive calls.

Experiments:
[1] = binders of probe aFSTL3 on microarray, primary screen, stem cell growth factor project, biochemical, small-molecule microarray, fluorescence 635/667 (AID 1064); conditions: higher = more signal;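 further: measures binding of the biotinylated anti-FSTL3 antibody to printed compounds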
[2] = binders from COS7 lysate, DM2A8 probe, primary screen, torsin A project, cell lysate, small-molecule microarray, fluorescence 635/667 (AID 1065); conditions: higher = more signal, COS7 lysate expressing mutant human TOR1A
[3] = binders of probe aFGF2 on microarray, primary screen, stem cell growth factor project, biochemical, small-molecule microarray, fluorescence 635/667 (AID 1067); conditions: higher = more signal;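 further: measures binding of biotinylated aFGF2 protein to printed compounds on slides; z-score merges feature fluorescence and signal-to-noise across triplicate slides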
[4] = binders of probe aFGF10 on microarray, primary screen, stem cell growth factor project, biochemical, small-molecule microarray, fluorescence 635/667 (AID 1071); conditions: higher = more signal;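 further: score merges 667 nm spot intensity and signal to noise from triplicate slides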
[5] = molecular target: Neurogenic locus notch homolog protein 2 (Homo sapiens) (UniProt Q04721); assay: Notch2 binders on small-molecule microarrays, primary screen, biochemical, small-molecule microarray, 635 nm fluorescence, stem cell growth factors (AID 1073); conditions: Notch2 binding, higher = more signal
[6] = molecular target: Pro-neuregulin-1, membrane-bound isoform (Homo sapiens) (UniProt Q02297); assay: NRG1 binders on small-molecule microarrays, primary screen, psychiatric disease protein project, biochemical, small-molecule microarray, fluorescence 635/667 (AID 1075); conditions: NRG1 binding, 635 nm fluorescence, higher = more signal;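 further: score combines 667 nm spot fluorescence with signal to noise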
[7] = tested on: Neuregulin-1 EGF-like domain; assay: binders of neuregulin-1 EGF-like domain, primary screen, biochemical, small-molecule microarray, 635 nm fluorescence (AID 1081); conditions: small-molecule microarray binding, higher = more signal;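 further: binding of the protein to compounds printed on small-molecule microarray slides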
[8] = FRG1 promoter luciferase signal modulators, primary screen, FRG1 inhibition for FSHD, cell-based, C2C12 myotubes, firefly/Renilla luciferase, luminescence (AID 1084); conditions: higher = more signal, called active from +8 up or from −8 down
[9] = binders of probe aFST on microarray, primary screen, stem cell growth factor project, biochemical, small-molecule microarray, fluorescence 635/667 (AID 1086); conditions: higher = more signal;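 further: score merges 667 nm fluorescence with signal-to-noise of each printed compound spot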
[10] = binders of probe aHhip on microarray, primary screen, stem cell growth factor project, biochemical, small-molecule microarray, fluorescence 635/667 (AID 1087); conditions: higher = more signal;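 further: score merges spot fluorescence at 667nm with spot signal to noise ratio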

Sequence of Neurogenic locus notch homolog protein 2 (Homo sapiens) (Q04721 whole entry, looked up, canonical isoform): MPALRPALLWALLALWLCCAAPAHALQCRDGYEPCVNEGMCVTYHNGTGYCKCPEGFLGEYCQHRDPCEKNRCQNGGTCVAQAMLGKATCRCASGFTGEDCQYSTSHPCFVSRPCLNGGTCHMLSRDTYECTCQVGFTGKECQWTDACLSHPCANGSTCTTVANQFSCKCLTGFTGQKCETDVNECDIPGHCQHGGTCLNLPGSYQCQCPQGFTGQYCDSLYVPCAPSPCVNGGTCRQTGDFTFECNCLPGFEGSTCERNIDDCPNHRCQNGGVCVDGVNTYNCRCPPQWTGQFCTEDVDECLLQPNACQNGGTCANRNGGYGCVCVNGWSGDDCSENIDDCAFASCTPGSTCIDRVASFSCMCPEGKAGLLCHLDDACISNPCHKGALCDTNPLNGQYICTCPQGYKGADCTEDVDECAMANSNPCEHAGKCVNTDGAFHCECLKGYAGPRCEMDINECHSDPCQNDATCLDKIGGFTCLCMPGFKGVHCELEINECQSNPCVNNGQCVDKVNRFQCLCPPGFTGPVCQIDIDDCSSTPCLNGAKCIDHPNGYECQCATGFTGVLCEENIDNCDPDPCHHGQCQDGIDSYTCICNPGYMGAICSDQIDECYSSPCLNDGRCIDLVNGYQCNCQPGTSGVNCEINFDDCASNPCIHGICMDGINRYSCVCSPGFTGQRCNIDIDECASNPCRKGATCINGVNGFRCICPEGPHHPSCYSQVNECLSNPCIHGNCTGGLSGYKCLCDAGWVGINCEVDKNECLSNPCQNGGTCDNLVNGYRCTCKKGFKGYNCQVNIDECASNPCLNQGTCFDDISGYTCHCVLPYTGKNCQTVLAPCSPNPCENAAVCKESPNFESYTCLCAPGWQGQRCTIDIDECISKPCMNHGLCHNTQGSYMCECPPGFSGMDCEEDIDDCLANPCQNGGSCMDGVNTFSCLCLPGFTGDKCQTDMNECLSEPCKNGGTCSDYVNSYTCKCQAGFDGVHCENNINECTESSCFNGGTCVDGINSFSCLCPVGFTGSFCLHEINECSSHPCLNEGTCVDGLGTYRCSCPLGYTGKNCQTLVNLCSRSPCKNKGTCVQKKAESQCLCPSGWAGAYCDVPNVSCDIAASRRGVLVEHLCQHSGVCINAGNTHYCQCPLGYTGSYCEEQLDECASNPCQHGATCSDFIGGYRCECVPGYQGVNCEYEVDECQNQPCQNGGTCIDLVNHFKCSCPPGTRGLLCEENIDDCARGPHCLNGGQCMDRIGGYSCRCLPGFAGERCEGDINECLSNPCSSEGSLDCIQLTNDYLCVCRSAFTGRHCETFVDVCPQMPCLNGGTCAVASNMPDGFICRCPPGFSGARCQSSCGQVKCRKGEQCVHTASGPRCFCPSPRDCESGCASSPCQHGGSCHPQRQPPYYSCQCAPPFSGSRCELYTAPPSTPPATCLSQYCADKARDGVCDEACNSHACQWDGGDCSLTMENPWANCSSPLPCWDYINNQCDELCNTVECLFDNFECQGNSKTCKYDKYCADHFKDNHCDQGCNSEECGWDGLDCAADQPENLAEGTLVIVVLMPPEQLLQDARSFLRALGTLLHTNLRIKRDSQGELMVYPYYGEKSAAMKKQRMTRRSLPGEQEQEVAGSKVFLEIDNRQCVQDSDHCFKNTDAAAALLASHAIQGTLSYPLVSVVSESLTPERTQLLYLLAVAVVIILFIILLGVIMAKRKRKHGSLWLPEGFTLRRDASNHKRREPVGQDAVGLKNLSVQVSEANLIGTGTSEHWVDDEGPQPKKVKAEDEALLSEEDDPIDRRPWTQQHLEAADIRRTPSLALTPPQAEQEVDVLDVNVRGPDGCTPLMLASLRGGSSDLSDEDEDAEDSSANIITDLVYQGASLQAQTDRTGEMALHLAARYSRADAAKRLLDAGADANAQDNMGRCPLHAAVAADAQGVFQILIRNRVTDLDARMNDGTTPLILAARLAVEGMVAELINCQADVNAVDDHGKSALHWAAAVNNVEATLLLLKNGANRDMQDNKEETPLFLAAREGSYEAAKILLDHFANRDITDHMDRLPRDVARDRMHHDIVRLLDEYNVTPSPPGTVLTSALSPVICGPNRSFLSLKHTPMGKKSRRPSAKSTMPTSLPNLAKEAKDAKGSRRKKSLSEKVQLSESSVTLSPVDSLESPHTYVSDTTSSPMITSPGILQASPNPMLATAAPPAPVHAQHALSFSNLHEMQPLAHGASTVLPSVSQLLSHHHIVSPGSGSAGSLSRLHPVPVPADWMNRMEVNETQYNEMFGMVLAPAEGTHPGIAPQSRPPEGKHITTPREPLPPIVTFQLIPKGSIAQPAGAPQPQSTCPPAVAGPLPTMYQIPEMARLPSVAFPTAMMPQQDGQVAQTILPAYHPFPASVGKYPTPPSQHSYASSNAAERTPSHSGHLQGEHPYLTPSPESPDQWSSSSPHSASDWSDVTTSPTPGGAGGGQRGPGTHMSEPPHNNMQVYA
Sequence of Pro-neuregulin-1, membrane-bound isoform (Homo sapiens) (Q02297 whole entry, looked up, the tested form may be a part, canonical isoform): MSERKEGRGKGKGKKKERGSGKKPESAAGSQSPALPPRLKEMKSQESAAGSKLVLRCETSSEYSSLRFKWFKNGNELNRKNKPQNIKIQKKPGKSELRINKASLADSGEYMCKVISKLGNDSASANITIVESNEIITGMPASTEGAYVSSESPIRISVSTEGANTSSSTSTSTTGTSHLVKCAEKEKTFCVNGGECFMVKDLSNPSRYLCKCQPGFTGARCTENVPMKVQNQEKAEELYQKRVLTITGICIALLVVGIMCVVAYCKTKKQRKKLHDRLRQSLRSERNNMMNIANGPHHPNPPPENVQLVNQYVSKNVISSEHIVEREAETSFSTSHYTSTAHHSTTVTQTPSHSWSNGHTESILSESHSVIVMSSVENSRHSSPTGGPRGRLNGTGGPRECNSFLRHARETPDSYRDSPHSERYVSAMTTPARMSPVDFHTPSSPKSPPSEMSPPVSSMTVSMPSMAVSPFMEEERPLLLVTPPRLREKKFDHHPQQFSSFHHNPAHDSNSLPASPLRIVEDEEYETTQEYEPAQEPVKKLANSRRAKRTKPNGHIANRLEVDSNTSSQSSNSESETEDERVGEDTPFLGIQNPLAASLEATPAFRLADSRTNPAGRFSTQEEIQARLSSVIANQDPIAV

Row | Structure (SMILES) | composite z-score [1] | composite z-score [2] | composite z-score [3] | composite z-score [4] | composite z-score [5] | composite z-score [6] | composite z-score [7] | z-score [8] | composite z-score [9] | composite z-score [10]
1 | CC(C)[Si](C#Cc1ccc(Oc2ccccc2)cc1)(O[Si](C#Cc1ccc(Oc2ccccc2)cc1)(C(C)C)C(C)C)C(C)C | -0.496 | 0.253 | -0.133 | 0.967 | 0.766 | -0.0929 | 0.664 | -0.421 (inactive) | -0.0273 | -0.0994
2 | COC(=O)C(CC#Cc1ccc2c(c1)[C@]1(C(=O)N2)[C@H](c2ccc(OCCO)cc2)N2[C@H](c3ccccc3)[C@H](c3ccccc3)OC(=O)[C@H]2[C@@H]1C(=O)Nc1nc2ccccc2s1)C(=O)OC | -0.319 | -0.164 | 0.0519 | 0.465 | 1.03 | 1.36 | 1.19 | 2.62 (inactive) | 0.582 | 0.0156
3 | COc1cc2c(cc1OC)CN(C(=O)[C@@H]1[C@H]3C(=O)O[C@H](c4ccccc4)[C@H](c4ccccc4)N3[C@H](c3ccccc3OCCO)[C@@]13C(=O)Nc1ccc(C#CCCO)cc13)CC2 | 0.718 | 0.531 | -0.152 | 0.671 | 0.626 | 0.86 | 1.23 | 0.876 (inactive) | 1.25 | 0.0458
4 | NCCCCCCNC(=O)[C@@H]1C[C@@H]2C(=O)NCC(=O)N2[C@@H]1c1ccc(O)cc1 | -0.175 | 0.853 | -0.14 | 0.177 | 0.571 | 1.32 | 1.41 | 1.03 (inactive) | 0.703 | -0.207
5 | O=C(c1ccccc1)N1Cc2ccccc2C[C@@]2(COC(c3ccc(OCCCO)cc3)=N2)C1=O | -0.0932 | 0.711 | 0.0292 | 0.591 | 1.03 | 0.0612 | 1.25 | -0.187 (inactive) | 0.146 | -0.0296
6 | COC(=O)[C@@]1(Cc2ccc(OC)cc2)[C@H]2c3cc(C(=O)N(C)C)n(Cc4ccc(S(C)(=O)=O)cc4)c3C[C@H]2CN1C(=O)c1ccccc1 | 1.12 | 0.325 | 0.27 | 0.178 | 1.24 | 1.64 | 1.31 | -1.49 (inactive) | 1.46 | 0.296
7 | COc1cc2c(cc1O)C(C1CC1)N(Cc1sc3ccccc3c1Cl)CC2 (stereo not given) | 0.0766 | 0.602 | -0.135 | 0.0173 | 0.182 | -0.214 | 1.23 | 0.566 (inactive) | -0.145 | -0.0994
8 | C=C(/C(=C/C[C@H](OC(C)=O)c1ccccc1OCCO)c1cnc2ccccc2c1)C(C)C | 0.168 | 0.126 | -0.0419 | 0.324 | 0.775 | 0.586 | 0.87 | -0.607 (inactive) | 0.0254 | 0.0274
9 | O=C1O[C@@H](c2ccccc2)[C@@H](c2ccccc2)N2[C@@H](c3ccccc3OCCO)[C@]3(C(=O)Nc4ccccc43)[C@@H](C(=O)Nc3nc4ccccc4s3)[C@H]12 | 0.0741 | 0.581 | 0.0566 | 0.841 | 1.15 | 2.01 | 1.26 | -1.26 (inactive) | 0.247 | -0.329
10 | CCS[C@H]1[C@@H](C(=O)O)[C@H](c2ccc(C)cc2)N(S(=O)(=O)c2ccc(C)cc2)[C@@H]1CC | -0.21 | -0.0564 | 0.0288 | 1.1 | 1.36 | 1.84 | 1.36 | -3.15 (inactive) | 1.56 | 0.201
11 | O=C1C[C@@](C(=O)NC2CC2)(c2ccc([N+](=O)[O-])cc2)[C@@H](c2ccc(CO)cc2I)N1C1CCCCC1 | -0.407 | 0.722 | 0.0043 | 0.496 | 0.677 | 1.04 | 1.34 | -0.165 (inactive) | 0.419 | 0.075
12 | COc1ccc(CCNC(=O)[C@@H]2c3ccccc3C(=O)N(Cc3ccccc3Cl)[C@H]2c2ccc(CO)cc2)cc1 | 0.199 | 0.0795 | -0.123 | 0.218 | 0.586 | 0.8 | 1.38 | -2.28 (inactive) | 0.19 | -0.214
13 | COC(=O)[C@]1(CCC(=O)OC(C)(C)C)N=C(c2ccc(OCCCO)cc2)O[C@@H]1c1ccccc1CN=[N+]=[N-] | 0.995 | -0.0569 | -0.0073 | 0.0301 | 0.53 | 0.971 | 1.14 | -3.06 (inactive) | 0.773 | -0.169
14 | CCC[C@@H]1C[C@@]1(CCC)[C@@H](NS(=O)(=O)c1cccc2cccnc12)c1ccc(Cl)cc1 | 0.561 | -0.754 | 0.0367 | 0.0835 | 0.763 | 0.858 | 0.917 | -3.58 (inactive) | 0.855 | -0.0729
15 | C=CCC(OC(C)=O)[C@@H]1[C@@H](N(Cc2cc3ccccc3o2)C(=O)c2cccc3ccccc23)c2cc(OCCCO)ccc2N1C(=O)c1ccc(-c2ccccc2)cc1 (stereo not given in full) | 0.118 | -0.203 | -0.108 | 0.0904 | 0.0918 | 0.142 | -0.164 | -0.408 (inactive) | 0.101 | -0.137
16 | COc1ccc(CCNC(=O)[C@@]2(C)c3ccccc3C(=O)N(C(C)C)[C@H]2c2ccc(CO)cc2)cc1 | -0.182 | 0.39 | 0.0376 | 0.4 | 0.246 | 0.693 | 1.3 | -0.262 (inactive) | 0.933 | -0.394

Row | Structure (SMILES) | composite z-score [1] | composite z-score [2] | composite z-score [3] | composite z-score [4] | composite z-score [5] | composite z-score [6] | composite z-score [7] | z-score [8] | composite z-score [9] | composite z-score [10]
17 | C=C[C@H](CO[Si](CC)(CC)CC)N(Cc1ccc(OC(C)=O)c(OC)c1)S(=O)(=O)c1ccc(Br)cc1 | 0.572 | 1.64 | 0.365 | 0.326 | -0.156 | 1.27 | 1.05 | -2.48 (inactive) | 1.22 | -0.0788
18 | NC(=O)N1C(=O)C2C(C1=O)C1C=C(c3ccc(CO)cc3)C2C(c2cccs2)N1Cc1cccc(OC(F)(F)F)c1 (stereo not given) | 0.677 | 0.639 | -0.0085 | 0.326 | -0.596 | 1.3 | 0.106 | -0.723 (inactive) | 0.322 | -0.0645
19 | NC(=O)NCC#Cc1ccc2c(c1)[C@]1(C(=O)N2)[C@H](C(=O)Nc2nc3ccccc3s2)[C@H]2C(=O)O[C@H](c3ccccc3)[C@H](c3ccccc3)N2[C@@H]1c1ccccc1OCCO | 1.85 | 0.407 | 0.0863 | 1.01 | 1.03 | 1.57 | 0.406 | 1.62 (inactive) | 1.39 | -0.0478
20 | CCOC(=O)C[C@H]1[C@H](OC(=O)c2ccc(C(=O)c3ccccc3)cc2)[C@@H](NC(=O)CC(C)C)c2cc(OCCCO)ccc2N1C(=O)c1ccc2ccccc2n1 | -0.538 | 0.154 | -0.0715 | 0.86 | 1.28 | 0.621 | 1.22 | -0.291 (inactive) | 0.334 | -0.137
21 | CCOC(=O)C[C@H]1[C@H](OC(=O)c2ccc(C(=O)c3ccccc3)cc2)[C@@H](NC(=O)c2ccccc2)c2cc(OCCCO)ccc2N1C(=O)Cc1ccc(OC)cc1 | 0.0814 | 0.128 | -0.0502 | 0.153 | 0.12 | -0.126 | 0.532 | -1.09 (inactive) | 0.0512 | -0.0237
22 | COC(=O)[C@@]1(Cc2ccc(OC)cc2)[C@H]2c3cc(C(=O)N(C)C)n(CCc4ccccn4)c3C[C@H]2CN1C(=O)c1ccccc1 | 1.63 | -0.0525 | 0.638 | 0.402 | 1.61 | 0.428 | 1.05 | 0.845 (inactive) | 1.38 | 0.47
23 | C=CC1(C(=O)OC)CC=C(C(=O)OC)CC1 (stereo not given) | -0.219 | 0.191 | -0.0226 | 1.17 | 1.12 | 1.73 | 1.12 | -0.941 (inactive) | 0.0908 | 0.0623
24 | C=CCOC(=O)[C@H]1[C@@H]2C(=O)O[C@@H](c3ccccc3)[C@@H](c3ccccc3)N2[C@@H](c2ccc(OCCOC(=O)[C@H]3C[C@H]4C(=O)N[C@@H](CCCCNC(C)=O)C(=O)N4[C@H]3c3ccc(O)cc3)cc2)[C@]12C(=O)Nc1ccc(I)cc12 | -0.37 | 0.517 | 0.0126 | 0.169 | 0.791 | 0.349 | 1.14 | 0.136 (inactive) | 1.3 | 0.312
25 | COc1cc(COC(C)=O)ccc1OC(C)=O | 0.299 | -0.0075 | 0.188 | 0.209 | 0.137 | 0.14 | -0.464 | -0.681 (inactive) | 0.408 | 0.318
26 | NC(=O)NCC#Cc1ccc2c(c1)[C@]1(C(=O)N2)[C@H](c2ccc(O)cc2)N2[C@H](c3ccccc3)[C@H](c3ccccc3)OC(=O)[C@H]2[C@@H]1C(=O)O | 0.741 | -0.935 | -0.176 | -0.225 | -0.897 | 1.08 | -0.224 | 0.473 (inactive) | -0.0113 | -0.457
27 | COC(=O)C[C@H]1O[C@]2(C(=O)N(C)c3ccccc32)[C@@H](C)[C@@H]1[Si](C)(C)F | -0.54 | 0.109 | -0.131 | 0.626 | 0.423 | -0.133 | 0.346 | -1.35 (inactive) | -0.0253 | 0.141
28 | COC(=O)[C@H](Cc1ccccc1)N[C@@H](/C=C/C1CC1)[C@H](O)Cc1ccccc1 | 0.115 | -0.355 | 0.0748 | 0.699 | -1.08 | -0.292 | 0.583 | -2.66 (inactive) | -0.575 | -0.409
29 | COc1cc(Br)cc(C(O)C2C=CC3C(=O)N(C)C(=O)C3N2N2CCCCC2)c1OC (stereo not given) | 0.0974 | -1.02 | -0.053 | -0.207 | 0.224 | 0.818 | 1.31 | 0.876 (inactive) | 0.347 | 0.0677
30 | C=CC[C@]1(C(=O)NCc2ccccc2)N=C(c2ccc(OCCCO)cc2)O[C@H]1c1ccccc1N=[N+]=[N-] | -0.158 | 1.46 | 0.282 | 0.399 | 1.13 | 1.24 | 1.04 | -0.71 (inactive) | 1.08 | -0.171
31 | CC1(C)C2C=C(C(O)C3C=CC4C(=O)NC(=O)C4N3Nc3ccc(Cl)cc3Cl)C[C@@H]1C2 (stereo not given in full) | 1.16 | 0.877 | 0.0474 | 0.519 | 1.59 | 1.5 | 0.867 | -0.505 (inactive) | 1.29 | -0.104
32 | [N-]=[N+]=Nc1ccccc1[C@H]1OC(c2ccc(OCCCO)cc2)=N[C@@]1(CCS(=O)(=O)c1ccccc1)C(=O)NCC(O)CO (stereo not given in full) | 0.408 | 0.652 | 0.0367 | 0.543 | 1.35 | 1.75 | 1.3 | 5.85 (inactive) | 1.1 | -0.283
